The values that follow come from PubChem BioAssay (EPA / NIEHS).

Where “and” joins values, the source holds several entries; their conditions need not be identical. Equal values may be shown once. Inconclusive results are not listed. More than one record can exist for a structure, and the calls need not agree. Calls of active or inactive are those of the source. How the source made its calls, unless noted: active means hit-call score of the fitted dose curve at least 0.9, where 1 is the maximum; inactive means score below 0.9.

The target of test [1] is Myc proto-oncogene protein (Homo sapiens) (UniProt P01106). As to the kind of experiment: ATG_Myc_CIS: Attagene CIS-FACTORIAL HepG2 Assay for human Myelocytomatosis (Myc) Proto-Oncogene Transcription Factor (AID 2282990). Conditions: HepG2, Attagene cis-reporter transcription factor activity; actives raise or lower the signal. The essentials: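 HepG2, transient MRTU transfection (cis promoters, endogenous TFs); 24 h dosing; TriZol RNA → oligo(dT) RT → PCR → 6-FAM primer extension → HpaI cut → CE. Bidirectional fit vs DMSO.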
Myc proto-oncogene protein (Homo sapiens), sequence (P01106 whole entry, looked up): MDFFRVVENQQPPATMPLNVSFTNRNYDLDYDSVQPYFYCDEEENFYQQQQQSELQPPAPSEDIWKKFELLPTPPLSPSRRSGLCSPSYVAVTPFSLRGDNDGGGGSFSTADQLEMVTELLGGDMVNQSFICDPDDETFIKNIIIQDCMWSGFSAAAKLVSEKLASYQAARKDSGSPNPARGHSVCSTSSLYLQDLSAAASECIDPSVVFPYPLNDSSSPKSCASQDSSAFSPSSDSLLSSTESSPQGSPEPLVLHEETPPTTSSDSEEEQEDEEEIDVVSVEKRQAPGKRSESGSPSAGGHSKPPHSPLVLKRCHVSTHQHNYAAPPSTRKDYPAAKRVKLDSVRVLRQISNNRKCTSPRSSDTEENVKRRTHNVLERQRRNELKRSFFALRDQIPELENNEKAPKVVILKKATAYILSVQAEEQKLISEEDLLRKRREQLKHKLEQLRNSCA

Test [2] in a line: ATG_NF_kB_CIS: Attagene CIS-FACTORIAL HepG2 Assay for human Nuclear Factor Kappa B (NF-kB) (AID 2282991). Conditions: HepG2 Attagene cis-factorial NF-kB reporter mRNA; actives raise or lower the signal. The method in brief: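 Fluorescence of labelled RT-PCR products separated by capillary electrophoresis gives reporter mRNA levels from transfected HepG2 cells exposed 24 h; values are fitted in both directions relative to DMSO.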

The nature of test [3]: ATG_NRF2_ARE_CIS: Attagene CIS-FACTORIAL HepG2 Assay for human Nuclear Factor Erythroid 2 Related Factor 2 (NFR2) response to Antioxidant Response Elements (ARE) (AID 2282992). Conditions: HepG2 Attagene ARE/NRF2 reporter, transcription factor activity; actives raise or lower the signal. The essentials:
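Multiplexed reporter mRNA profiling in HepG2 after a 24 h chemical exposure. Curves fitted in both directions relative to DMSO negative control.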

A short description of test [4]: ATG_Oct_MLP_CIS: Attagene CIS-FACTORIAL HepG2 Assay for human Octamer-Binding Transcription Factor (Oct) (AID 2282993). Conditions: HepG2 Attagene cis-factorial Oct reporter, mRNA; actives raise or lower the signal. The method in brief:
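Cells of the HepG2 line express promoter-controlled reporter sequences whose mRNA levels, after 24 h treatment, are measured by RT-PCR and capillary electrophoresis. Increases and decreases are scored relative to DMSO.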

In test [5] the target is Cellular tumor antigen p53 (Homo sapiens) (UniProt P04637). Nature of the test: ATG_p53_CIS: Attagene CIS-FACTORIAL HepG2 Assay for human p53 Transcription Factor (AID 2282994). Conditions: HepG2 p53 cis-element reporter, Attagene mRNA; actives raise or lower the signal. The method in brief: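 Multiplexed reporter mRNA assay in human HepG2 liver cells; cis-regulated units report endogenous factor activity. Values come from bidirectional curve fitting against DMSO negative control after 24 h treatment.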
Cellular tumor antigen p53 (Homo sapiens), sequence (P04637 whole entry, looked up): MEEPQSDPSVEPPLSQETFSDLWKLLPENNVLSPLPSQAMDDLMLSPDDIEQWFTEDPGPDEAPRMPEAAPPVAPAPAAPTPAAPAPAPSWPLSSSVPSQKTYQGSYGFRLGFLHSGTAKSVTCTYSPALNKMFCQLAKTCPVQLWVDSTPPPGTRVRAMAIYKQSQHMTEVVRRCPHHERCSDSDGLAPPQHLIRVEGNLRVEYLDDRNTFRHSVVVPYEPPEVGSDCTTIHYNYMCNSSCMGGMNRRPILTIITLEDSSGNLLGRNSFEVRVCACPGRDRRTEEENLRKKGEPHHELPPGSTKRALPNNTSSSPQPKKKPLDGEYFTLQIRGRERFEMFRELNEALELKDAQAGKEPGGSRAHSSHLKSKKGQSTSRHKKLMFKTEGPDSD

The nature of test [6]: BSK_3C_TissueFactor: BioMAP Diversity Plus: 3C Assay for Tissue Factor Biomarker Activity (AID 2282997). Conditions: BioMAP 3C HUVEC, tissue factor biomarker readout; actives raise or lower the signal. The essentials: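 ELISA read-out of Tissue Factor levels on human umbilical vein endothelium collected 24 h after chemical dosing. Gain or loss of signal was fitted relative to DMSO.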

A short description of test [7]: BSK_3C_uPAR: BioMAP Diversity Plus: 3C Assay for Urokinase-type plasminogen activator receptor (uPAR) Biomarker Activity (AID 2282998). Conditions: BioMAP 3C HUVEC, uPAR biomarker ELISA; actives raise or lower the signal. The method in brief:
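Endothelial primary cells of human umbilical vein origin received test chemical; 24 h later uPAR was assayed by ELISA. Fitting was bidirectional, DMSO as negative control.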
For orientation: ELISA stands for enzyme-linked immunosorbent assay.

Test [8] in a line: BSK_3C_VCAM1: BioMAP Diversity Plus: 3C Assay for Vascular cell adhesion molecule 1 (VCAM1) Biomarker Activity (AID 2282999). Conditions: BioMAP 3C HUVEC, VCAM1 ELISA, cytokine-stimulated; actives raise or lower the signal. The method in brief: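 Endothelial cells from human umbilical vein are treated with test chemical. At 24 h, VCAM-1 is measured by ELISA, and responses in either direction are fitted relative to DMSO.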

Test [9] is described as follows: BSK_4H_Eotaxin3: BioMAP Diversity Plus: 4H Assay for Eotaxin 3 Biomarker Activity (AID 2283000).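 Further: CCL26 protein level quantified by ELISA in parallel with SRB cytotoxicity check.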 Conditions: primary human endothelial cells (HUVEC); actives raise or lower the signal. The method in brief: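 Chemicals were added to human umbilical vein endothelium cultures, and Eotaxin-3 was quantified by ELISA at 24 h. Values were derived by bidirectional fitting with DMSO serving as negative control and activity baseline.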

Test [10] concerns the target human Peroxisome Proliferator-activated Receptor alpha (PPARa), PPARA (gene 5465) (UniProt Q07869). As to the kind of experiment: ATG_PPARa_TRANS: Attagene TRANS-FACTORIAL HepG2 Assay for human Peroxisome Proliferator-activated Receptor alpha (PPARa) (AID 2283001; active means hit-call score of the fitted dose curve at least 0.9, where 1 is the maximum). The essentials: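 Reporter transcripts from GAL4-UAS units in transfected HepG2 were quantified 24 h after dosing. Detection used reverse transcription, PCR, fluorescent primer extension and capillary electrophoresis, with DMSO as baseline.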

In test [11] the target is human Peroxisome Proliferator-activated Receptor delta (PPARd), PPARD (gene 5467) (UniProt Q03181). As to the kind of experiment: ATG_PPARd_TRANS: Attagene TRANS-FACTORIAL HepG2 Assay for human Peroxisome Proliferator-activated Receptor delta (PPARd) (AID 2283002; active means hit-call score of the fitted dose curve at least 0.9, where 1 is the maximum). The essentials:
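Transient HepG2 transfection (multiple GAL4-UAS RTUs, chimeric receptor-Gal4); 24 h dosing; total RNA → oligo(dT) RT → PCR → 6-FAM primer extension → HpaI cut → CE. Positive direction vs DMSO.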

Read-out in test [12]: Intercellular Adhesion Molecule 1 (ICAM1), ICAM1 (gene 3383)
Nature of the test: BSK_3C_ICAM1: BioMAP Diversity Plus: 3C Assay for Intercellular Adhesion Molecule 1 (ICAM1) Biomarker Activity (AID 2283003). Conditions: primary human endothelial cells (HUVEC); actives raise or lower the signal. The essentials: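 Primary human umbilical vein endothelial cells in the BioMAP 3C system were exposed to chemicals for 24 h, then ICAM-1 was quantified by ELISA. Activity was fitted bidirectionally against the DMSO negative control baseline.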

A short description of test [13]: BSK_3C_Proliferation: Cell Proliferation Assessment in the BioMAP Diversity Plus: 3C Assay (AID 2283006).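 On AC50: potency may reflect either rise or fall in cell number versus DMSO.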 Conditions: primary human endothelial cells (HUVEC). The method in brief:
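Human umbilical vein endothelial cells were grown sub-confluent and exposed to chemical for 48 h, then fixed with 10% TCA and stained with 0.1% sulforhodamine B; absorbance at 560 nm gave relative cell number, fitted bidirectionally against DMSO baseline.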

Test [14] has as its target Nuclear receptor subfamily 1 group I member 2 (Homo sapiens) (UniProt O75469). Nature of the test: ATG_PXR_TRANS: Attagene TRANS-FACTORIAL HepG2 Assay for human Pregnane X Receptor (PXR) (AID 2283008; active means hit-call score of the fitted dose curve at least 0.9, where 1 is the maximum). The method in brief:
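Measures mRNA induction of a GAL4-UAS-driven reporter in human HepG2 cells transiently expressing PXR fused to Gal4, following 24 h treatment. DMSO served as negative control and baseline.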

For test [15], the target named is human RAR-related Orphan Receptor beta (RORb), RORB (gene 6096) (UniProt Q92753). Nature of the test: ATG_RORb_TRANS: Attagene TRANS-FACTORIAL HepG2 Assay for human RAR-related Orphan Receptor beta (RORb) (AID 2283010; active means hit-call score of the fitted dose curve at least 0.9, where 1 is the maximum). The method in brief:
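HepG2 cells were transiently transfected with multiplexed GAL4-UAS reporter units expressing chimeric nuclear receptor–GAL4 proteins, then dosed for 24 h. Reporter mRNA was quantified by RT-PCR with fluorescent labelling and capillary electrophoresis; gain of signal was fitted relative to DMSO.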

The target of test [16] is human RAR-related Orphan Receptor gamma (RORg), RORC (gene 6097) (UniProt P51449). Nature of the test: ATG_RORg_TRANS: Attagene TRANS-FACTORIAL HepG2 Assay for human RAR-related Orphan Receptor gamma (RORg) (AID 2283011; active means hit-call score of the fitted dose curve at least 0.9, where 1 is the maximum). The essentials: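 First, HepG2 liver cells were transfected with GAL4-UAS-driven reporter constructs and the RORg-Gal4 fusion. Next, they were treated with chemical for 24 h. Finally, reporter mRNA was quantified by RT-PCR and capillary electrophoresis, with upward activity fitted against DMSO.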
human RAR-related Orphan Receptor gamma (RORg), RORC (gene 6097), sequence (P51449 whole entry, looked up, the tested form may be a part): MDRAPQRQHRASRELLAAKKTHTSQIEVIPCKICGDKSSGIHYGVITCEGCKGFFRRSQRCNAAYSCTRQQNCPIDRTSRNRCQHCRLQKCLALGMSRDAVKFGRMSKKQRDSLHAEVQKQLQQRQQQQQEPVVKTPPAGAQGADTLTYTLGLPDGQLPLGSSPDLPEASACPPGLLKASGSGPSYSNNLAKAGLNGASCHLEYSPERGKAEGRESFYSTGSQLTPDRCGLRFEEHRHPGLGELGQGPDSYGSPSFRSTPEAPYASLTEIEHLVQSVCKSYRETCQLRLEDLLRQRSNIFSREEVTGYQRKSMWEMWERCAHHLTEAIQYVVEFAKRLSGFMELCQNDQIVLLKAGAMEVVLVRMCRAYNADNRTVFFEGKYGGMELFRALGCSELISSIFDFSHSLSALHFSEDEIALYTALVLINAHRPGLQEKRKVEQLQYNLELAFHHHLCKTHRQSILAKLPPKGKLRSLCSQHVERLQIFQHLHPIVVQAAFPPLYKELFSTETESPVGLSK

Test [17] deals with Retinoic acid receptor RXR-alpha (Homo sapiens) (UniProt P19793). As to the kind of experiment: ATG_RXRa_TRANS: Attagene TRANS-FACTORIAL HepG2 Assay for human Retinoid X Receptor alpha (RXRa) (AID 2283012; active means hit-call score of the fitted dose curve at least 0.9, where 1 is the maximum). The method in brief: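 HepG2 cells transiently transfected with multiplexed GAL4-UAS reporter units and chimeric NR-GAL4 fusions, dosed 24 h. Reporter mRNA measured by RT-PCR, FAM labelling, HpaI digestion and capillary electrophoresis; gain-of-signal fitted relative to DMSO baseline.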
Retinoic acid receptor RXR-alpha (Homo sapiens), sequence (P19793 whole entry, looked up, the tested form may be a part): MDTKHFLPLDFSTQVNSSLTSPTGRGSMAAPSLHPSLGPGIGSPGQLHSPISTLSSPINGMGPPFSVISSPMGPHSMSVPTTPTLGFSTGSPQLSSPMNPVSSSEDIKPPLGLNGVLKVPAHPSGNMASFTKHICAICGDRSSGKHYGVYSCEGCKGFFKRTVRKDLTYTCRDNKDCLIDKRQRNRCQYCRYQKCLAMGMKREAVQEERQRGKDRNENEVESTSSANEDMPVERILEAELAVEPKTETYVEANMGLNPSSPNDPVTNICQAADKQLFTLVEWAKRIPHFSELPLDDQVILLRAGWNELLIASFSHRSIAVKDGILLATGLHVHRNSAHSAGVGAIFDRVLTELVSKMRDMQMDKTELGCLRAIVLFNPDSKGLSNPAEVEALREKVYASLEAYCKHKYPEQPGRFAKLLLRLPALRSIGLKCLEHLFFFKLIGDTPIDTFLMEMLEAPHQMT

Test [18] has as its target Retinoic acid receptor alpha (Homo sapiens) (UniProt P10276). As to the kind of experiment: ATG_RARa_TRANS: Attagene TRANS-FACTORIAL HepG2 Assay for human Retinoic Acid Receptor alpha (RARa) (AID 2283005; active means hit-call score of the fitted dose curve at least 0.9, where 1 is the maximum;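 on AC50: potency for increased reporter signal meaning RARa activation over DMSO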). The method in brief: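 Reporter transcripts, measured by RT-PCR with fluorescent labeling and capillary electrophoresis after 24 h dosing, reflect activity of an exogenous human RARa–GAL4 fusion in transiently transfected HepG2. Fitted for increase relative to DMSO.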

Test [19] deals with Peroxisome proliferator-activated receptor gamma (Homo sapiens) (UniProt P37231). Nature of the test: ATG_PPARg_TRANS: Attagene TRANS-FACTORIAL HepG2 Assay for human Peroxisome Proliferator-activated Receptor-gamma (PPARg) (AID 2283007; active means hit-call score of the fitted dose curve at least 0.9, where 1 is the maximum). The method in brief: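 Twenty-four hours after chemical dosing of transiently transfected HepG2 cells, isolated RNA was converted to cDNA, reporter sequences amplified and 6-FAM-labelled, then HpaI-digested and analysed by capillary electrophoresis. Signal increase against DMSO was fitted.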
Peroxisome proliferator-activated receptor gamma (Homo sapiens), sequence (P37231 whole entry, looked up): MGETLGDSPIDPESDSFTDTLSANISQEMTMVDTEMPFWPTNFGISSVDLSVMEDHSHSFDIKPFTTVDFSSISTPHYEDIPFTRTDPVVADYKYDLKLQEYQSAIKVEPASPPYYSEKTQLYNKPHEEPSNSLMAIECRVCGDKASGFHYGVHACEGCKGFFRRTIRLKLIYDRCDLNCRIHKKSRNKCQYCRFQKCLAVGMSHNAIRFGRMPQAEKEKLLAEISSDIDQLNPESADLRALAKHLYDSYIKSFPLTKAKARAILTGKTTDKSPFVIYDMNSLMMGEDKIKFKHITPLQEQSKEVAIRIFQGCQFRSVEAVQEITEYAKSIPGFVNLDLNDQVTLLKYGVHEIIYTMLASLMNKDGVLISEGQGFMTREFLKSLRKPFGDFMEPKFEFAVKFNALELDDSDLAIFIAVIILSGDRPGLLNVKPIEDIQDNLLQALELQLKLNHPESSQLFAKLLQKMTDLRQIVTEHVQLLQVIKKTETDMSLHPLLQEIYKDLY

The target of test [20] is human Retinoic Acid Receptor gamma (RARg), RARG (gene 5916) (UniProt P13631). Nature of the test: ATG_RARg_TRANS: Attagene TRANS-FACTORIAL HepG2 Assay for human Retinoic Acid Receptor gamma (RARg) (AID 2283009; active means hit-call score of the fitted dose curve at least 0.9, where 1 is the maximum;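 on AC50: AC50 is for reporter induction above DMSO meaning RARg activation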). The method in brief:
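HepG2 cells transiently transfected with multiplexed reporter units expressing chimeric RARg-GAL4 and GAL4-UAS-driven reporters; 24 h compound exposure. Reporter mRNA quantified by RT-PCR with fluorescent labelling and capillary electrophoresis; gain-of-signal fitted relative to DMSO baseline.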

Nuclear receptor subfamily 1 group I member 2 (Homo sapiens), sequence (O75469 whole entry, looked up, the tested form may be a part): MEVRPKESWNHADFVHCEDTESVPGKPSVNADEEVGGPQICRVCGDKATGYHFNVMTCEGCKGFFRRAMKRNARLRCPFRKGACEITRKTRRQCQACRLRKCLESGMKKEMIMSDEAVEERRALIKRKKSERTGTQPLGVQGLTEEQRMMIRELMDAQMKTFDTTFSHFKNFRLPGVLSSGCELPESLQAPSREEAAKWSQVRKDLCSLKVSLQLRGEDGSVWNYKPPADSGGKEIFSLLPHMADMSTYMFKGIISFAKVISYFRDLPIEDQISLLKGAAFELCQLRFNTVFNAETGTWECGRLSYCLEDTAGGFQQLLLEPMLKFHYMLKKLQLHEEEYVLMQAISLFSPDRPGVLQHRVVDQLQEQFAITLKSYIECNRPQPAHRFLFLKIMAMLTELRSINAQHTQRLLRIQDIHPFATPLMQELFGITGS
human Peroxisome Proliferator-activated Receptor delta (PPARd), PPARD (gene 5467), sequence (Q03181 whole entry, looked up, the tested form may be a part): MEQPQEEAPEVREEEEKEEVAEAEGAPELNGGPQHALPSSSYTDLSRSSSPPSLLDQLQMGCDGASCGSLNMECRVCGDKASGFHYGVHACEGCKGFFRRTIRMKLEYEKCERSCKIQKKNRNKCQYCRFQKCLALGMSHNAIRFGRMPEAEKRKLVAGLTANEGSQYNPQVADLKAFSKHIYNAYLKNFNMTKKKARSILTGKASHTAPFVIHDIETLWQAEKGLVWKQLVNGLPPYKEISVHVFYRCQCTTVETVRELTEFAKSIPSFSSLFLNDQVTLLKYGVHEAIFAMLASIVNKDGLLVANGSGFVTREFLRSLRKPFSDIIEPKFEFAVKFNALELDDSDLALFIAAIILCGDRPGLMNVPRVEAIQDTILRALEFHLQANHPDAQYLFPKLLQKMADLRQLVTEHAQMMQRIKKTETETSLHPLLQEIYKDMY
human Peroxisome Proliferator-activated Receptor alpha (PPARa), PPARA (gene 5465), sequence (Q07869 whole entry, looked up, the tested form may be a part): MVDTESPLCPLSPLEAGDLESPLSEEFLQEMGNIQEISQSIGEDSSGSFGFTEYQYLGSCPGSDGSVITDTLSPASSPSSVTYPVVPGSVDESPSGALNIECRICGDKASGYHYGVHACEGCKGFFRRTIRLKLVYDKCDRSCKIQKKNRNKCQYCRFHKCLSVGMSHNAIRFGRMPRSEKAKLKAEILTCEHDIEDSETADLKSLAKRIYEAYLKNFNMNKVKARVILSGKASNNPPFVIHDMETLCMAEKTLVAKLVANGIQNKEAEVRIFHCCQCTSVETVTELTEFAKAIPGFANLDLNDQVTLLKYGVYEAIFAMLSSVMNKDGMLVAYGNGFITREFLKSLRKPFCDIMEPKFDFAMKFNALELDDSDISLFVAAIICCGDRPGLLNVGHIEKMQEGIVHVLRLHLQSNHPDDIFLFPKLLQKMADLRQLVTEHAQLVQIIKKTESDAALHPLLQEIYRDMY
human RAR-related Orphan Receptor beta (RORb), RORB (gene 6096), sequence (Q92753 whole entry, looked up, the tested form may be a part): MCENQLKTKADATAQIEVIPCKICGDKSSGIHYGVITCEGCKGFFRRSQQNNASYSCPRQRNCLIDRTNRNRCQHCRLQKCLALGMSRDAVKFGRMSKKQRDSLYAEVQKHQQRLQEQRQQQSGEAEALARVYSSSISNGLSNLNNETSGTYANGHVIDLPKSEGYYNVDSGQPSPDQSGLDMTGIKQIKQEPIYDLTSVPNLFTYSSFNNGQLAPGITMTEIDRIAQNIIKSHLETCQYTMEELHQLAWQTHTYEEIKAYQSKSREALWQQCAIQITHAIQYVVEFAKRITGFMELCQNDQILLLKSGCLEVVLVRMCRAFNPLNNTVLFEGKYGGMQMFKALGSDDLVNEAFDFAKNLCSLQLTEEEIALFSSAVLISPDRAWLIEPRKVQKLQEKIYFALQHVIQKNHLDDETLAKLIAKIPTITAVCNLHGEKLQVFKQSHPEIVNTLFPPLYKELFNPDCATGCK
human Retinoic Acid Receptor gamma (RARg), RARG (gene 5916), sequence (P13631 whole entry, looked up, the tested form may be a part): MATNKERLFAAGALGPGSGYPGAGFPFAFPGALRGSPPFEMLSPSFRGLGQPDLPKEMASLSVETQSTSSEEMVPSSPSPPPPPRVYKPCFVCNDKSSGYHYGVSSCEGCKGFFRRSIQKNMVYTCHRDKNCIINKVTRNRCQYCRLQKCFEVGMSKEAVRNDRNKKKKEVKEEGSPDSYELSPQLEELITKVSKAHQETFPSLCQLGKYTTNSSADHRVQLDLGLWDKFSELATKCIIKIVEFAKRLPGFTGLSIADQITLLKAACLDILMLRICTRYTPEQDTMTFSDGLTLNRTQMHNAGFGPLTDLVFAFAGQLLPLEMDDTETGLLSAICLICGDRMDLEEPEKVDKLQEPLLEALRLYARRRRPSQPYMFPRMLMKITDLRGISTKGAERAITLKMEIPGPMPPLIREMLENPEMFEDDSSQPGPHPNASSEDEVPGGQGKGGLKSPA

As usually defined, the AC50 is the midpoint of the concentration-response curve, whichever way the signal moves. For the compound `CC12CC1(C)C(=O)N(c1cc(Cl)cc(Cl)c1)C2=O` (centres undefined), the outcome in [1], in [2], in test [3], in [4], in test [5] and in [6] was inactive. The result in [7], in [8], in [9], in [10], in test [11] and in test [12] was inactive. Moreover, the outcome in test [13], in test [14], in [15], in test [16] and in test [17] was inactive. For the same compound, the AC50 in [14] is 2.03 µM (active) and 4.13 µM (active) and 2.07 µM (active).
Take `COc1cc(-c2ccc(N)c(OC)c2)ccc1N`: the outcome in test [1], in [2], in [3], in test [5], in [7] and in test [8] was inactive. Also, the result in [9], in test [10], in test [11], in test [12], in [18] and in test [13] was inactive. Besides, the result in test [19], in test [14], in [20], in test [15] and in test [17] was inactive. Moreover, the AC50 in test [4] is 27.5 µM (active) and 28.5 µM (active); in test [6] it was 4.68 µM (active) and 3.97 µM (active); in [18], 27400 nM (active); in [13], 28800 nM (active); in [20] it was 27200 nM (active).
Turning to `CCC[CH2][Sn]([CH2]CCC)([CH2]CCC)[O]C(=O)c1ccccc1`, the call in [1], in [2], in [4], in [5] and in [10] was inactive. In addition, the AC50 in test [3] was 188 nM (active); in test [19] it was 11.6 nM (active); in [14], 344 nM (active); in [17] it was 5.75 nM (active).
